Experimental data: the supplement of paper PMC12669032

How the values were obtained:
Experiment in all cases: growth AUC relative to DMSO control (median of replicates) (fraction); higher = more growth (less inhibition), active = hit call of the paper
Conditions in all cases: 20 µM; 24 h;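 active = AUC reduced over 20% with Padj below 0.05 in at least 2 of 3 replicates; inactive = otherwise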
Akkermansia muciniphila = system: Akkermansia muciniphila
In short: (§1)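 Gut bacteria were grown singly in mGAM at 37 °C without oxygen, from OD600 0.05, alongside 20 µM compound in 1% DMSO, and OD600 was read each hour for 24 h. Area under the growth curve was normalised to the median of solvent-only wells per plate, or to row and column medians on the industrial chemical plate. The minimum OD was set to 0 beforehand, and the reported value is the median of three biological replicates grown on separate days.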

Bacteroides caccae = system: Bacteroides caccae
In short: as §1

Bacteroides clarus = system: Bacteroides clarus
In short: as §1

Bacteroides dorei = system: Bacteroides dorei
In short: as §1

Bacteroides stercoris = system: Bacteroides stercoris
In short: as §1

[1] = system: Bacteroides thetaiotaomicron
In short: as §1

Bacteroides uniformis = system: Bacteroides uniformis
In short: as §1

[2] = system: Bifidobacterium longum subsp. longum
In short: as §1

Clostridium difficile = system: Clostridium difficile
In short: as §1

Collinsella aerofaciens = system: Collinsella aerofaciens
In short: as §1

Coprococcus comes = system: Coprococcus comes
In short: as §1

Escherichia coli ED1a = system: Escherichia coli ED1a
In short: as §1

Escherichia coli IAI1 = system: Escherichia coli IAI1
In short: as §1

Eubacterium rectale = system: Eubacterium rectale
In short: as §1

[3] = system: Fusobacterium nucleatum subsp. animalis
In short: as §1

Lactobacillus gasseri = system: Lactobacillus gasseri
In short: as §1

Lactobacillus paracasei = system: Lactobacillus paracasei
In short: as §1

Odoribacter splanchnicus = system: Odoribacter splanchnicus
In short: as §1

[4] = system: Parabacteroides distasonis
In short: as §1

Parabacteroides merdae = system: Parabacteroides merdae
In short: as §1

Measured: growth AUC

COC1CCC2(CC1)NC(=O)C(c1cc(C)ccc1C)=C2OC1OC(CO)C(O)C(O)C1O (stereo not given)
inactive: Akkermansia muciniphila 1.1 | Bacteroides caccae 0.946 | Bacteroides clarus 1.02 | Bacteroides dorei 0.993 | Bacteroides stercoris 1.21 | [1] 0.984 | Bacteroides uniformis 1.02 | [2] 1 | Clostridium difficile 1.02 | Collinsella aerofaciens 1.01 | Coprococcus comes 1.03 | Escherichia coli ED1a 1.03 | Escherichia coli IAI1 1.03 | Eubacterium rectale 1.1 | [3] 1.17 | Lactobacillus gasseri 0.948 | Lactobacillus paracasei 1.01 | Odoribacter splanchnicus 0.994 | [4] 1.01 | Parabacteroides merdae 1.05

O=C(Nc1ccc(Cl)cc1C(O)c1ccccc1)c1ccncc1 (stereo not given)
inactive: Akkermansia muciniphila 1.04 | Bacteroides caccae 0.985 | Bacteroides clarus 0.946 | Bacteroides dorei 1.01 | Bacteroides stercoris 0.878 | [1] 0.97 | Bacteroides uniformis 0.987 | [2] 1.01 | Clostridium difficile 0.982 | Collinsella aerofaciens 0.994 | Coprococcus comes 1.04 | Escherichia coli ED1a 0.997 | Escherichia coli IAI1 0.958 | Eubacterium rectale 1.12 | [3] 1.08 | Lactobacillus gasseri 0.966 | Lactobacillus paracasei 0.943 | Odoribacter splanchnicus 0.971 | [4] 0.983 | Parabacteroides merdae 0.979

[S]
inactive: Akkermansia muciniphila 1.05 | Bacteroides caccae 0.954 | Bacteroides clarus 1 | Bacteroides dorei 1.07 | Bacteroides stercoris 1.07 | [1] 1.02 | Bacteroides uniformis 1.06 | [2] 1.01 | Clostridium difficile 1.01 | Collinsella aerofaciens 0.946 | Coprococcus comes 0.956 | Escherichia coli ED1a 0.976 | Escherichia coli IAI1 0.963 | Eubacterium rectale 1.04 | [3] 1.01 | Lactobacillus gasseri 0.959 | Lactobacillus paracasei 1.01 | Odoribacter splanchnicus 1.03 | [4] 0.986 | Parabacteroides merdae 1

CNC(=O)/C(=N/OC)c1ccccc1COc1cc(C(=O)O)ccc1C
inactive: Akkermansia muciniphila 1.01 | Bacteroides caccae 0.982 | Bacteroides clarus 1.03 | Bacteroides dorei 0.979 | Bacteroides stercoris 0.967 | [1] 0.998 | Bacteroides uniformis 1.01 | [2] 0.998 | Clostridium difficile 0.991 | Collinsella aerofaciens 1 | Coprococcus comes 0.984 | Escherichia coli ED1a 1.05 | Escherichia coli IAI1 0.978 | Eubacterium rectale 0.963 | [3] 0.949 | Lactobacillus gasseri 1.1 | Lactobacillus paracasei 0.98 | Odoribacter splanchnicus 0.987 | [4] 1.01 | Parabacteroides merdae 0.973

O=[N+](Nc1ccccc1)c1ccccc1
inactive: Akkermansia muciniphila 0.945 | Bacteroides caccae 0.972 | Bacteroides clarus 0.966 | Bacteroides dorei 0.997 | Bacteroides stercoris 1.08 | [1] 0.991 | Bacteroides uniformis 0.988 | [2] 0.934 | Clostridium difficile 1 | Collinsella aerofaciens 0.965 | Coprococcus comes 0.959 | Escherichia coli ED1a 0.993 | Escherichia coli IAI1 0.955 | Eubacterium rectale 0.921 | [3] 0.978 | Lactobacillus gasseri 0.973 | Lactobacillus paracasei 1.04 | Odoribacter splanchnicus 0.973 | [4] 0.976 | Parabacteroides merdae 0.986

COC(=O)c1cccc(C)c1S(=O)(=O)NC(=O)Nc1nc(OCC(F)(F)F)nc(N(C)C)n1
inactive: Akkermansia muciniphila 0.973 | Bacteroides caccae 0.963 | Bacteroides clarus 0.995 | Bacteroides dorei 1.01 | Bacteroides stercoris 1.01 | [1] 0.985 | Bacteroides uniformis 0.981 | [2] 0.992 | Clostridium difficile 0.987 | Collinsella aerofaciens 1.01 | Coprococcus comes 0.967 | Escherichia coli ED1a 0.992 | Escherichia coli IAI1 0.997 | Eubacterium rectale 0.963 | [3] 0.956 | Lactobacillus gasseri 1.05 | Lactobacillus paracasei 0.936 | Odoribacter splanchnicus 0.997 | [4] 1.02 | Parabacteroides merdae 0.99

Cc1ccc(C(C)NC(=O)[C@@H](NC(=O)OC(C)C)C(C)C)cc1 (stereo not given in full)
inactive: Akkermansia muciniphila 1.06 | Bacteroides caccae 0.975 | Bacteroides clarus 1.03 | Bacteroides dorei 1.01 | Bacteroides stercoris 1.11 | [1] 0.984 | Bacteroides uniformis 0.973 | [2] 0.97 | Clostridium difficile 0.951 | Collinsella aerofaciens 0.986 | Coprococcus comes 1.01 | Escherichia coli ED1a 1.01 | Escherichia coli IAI1 0.992 | Eubacterium rectale 1.08 | [3] 1.08 | Lactobacillus gasseri 0.895 | Lactobacillus paracasei 1.02 | Odoribacter splanchnicus 0.953 | [4] 0.917 | Parabacteroides merdae 1.01

O.O=C(Nc1ccc(Cl)c(Cl)c1)Nc1cc(Cl)ccc1Oc1ccc(Cl)cc1S(=O)(=O)[O-].[Na+]
inactive: Akkermansia muciniphila 1.16 | Bacteroides caccae 0.906 | Bacteroides dorei 0.908 | [2] 0.912 | Clostridium difficile 0.829 | Coprococcus comes 0.823 | Escherichia coli ED1a 1.06 | Escherichia coli IAI1 1.03 | Eubacterium rectale 0.886 | [3] 0.691 | Lactobacillus paracasei 0.906 | Parabacteroides merdae 0.861
active: Bacteroides clarus 0.22 | Bacteroides stercoris 0.0107 | [1] 0.329 | Bacteroides uniformis 0.00911 | Collinsella aerofaciens 0.619 | Lactobacillus gasseri 0.0949 | Odoribacter splanchnicus 0.0102 | [4] 0.494
